# According to PubChem BioAssay (NCATS):
# “And” between values parts separate entries of the source, which are not always exact repeats. Equal entries are not always repeated. Records with an inconclusive call do not appear. Entries that show only a call come without a potency. A number with no mark means an inactive call. The source made the active and inactive calls. The call rests on the fitted dose curve; in most records, active means well fitted curve in the direction sought with a large enough effect; inconclusive means small, poorly fitted or top-dose-only effect, or another doubt; inactive means no such curve, though single readings can be large; an effect the other way counts as inactive or inconclusive. Peptide text beside a SMILES is read from it.
# Legend:
# [1] = biological target: Cellular tumor antigen p53 (Homo sapiens) (UniProt P04637); experiment: Primary qHTS for small molecule compounds that upregulate eGFP-tagged delta133p53alpha (in N-terminal) cells. (AID 2060322); settings: NCI-H358 eGFP-delta133p53alpha fluorescence, 24 h; activation: stronger effect = higher value; further: nearly all actives have a fitted effect of over 75% in size; further: potency means the concentration at half of the fitted maximal effect;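 on activation: cells pre-induced with doxycycline then dosed without doxycycline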
# Method in brief: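 NCI-H358 cells pre-induced 24 h with 10 ng/ml doxycycline for eGFP-delta133p53alpha, plated dox-free and exposed 24 h at 37C to titrated compounds. Fixed, Hoechst-stained; gated GFP peak intensity by laser scanning cytometry, normalized to DMSO (0%) and 57.5 uM 5-azacytidine (100%).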
# [2] = biological target: Aldehyde dehydrogenase, mitochondrial (Homo sapiens) (UniProt P05091); experiment: qHTS for Inhibitors of the Aldehyde Dehydrogenase Family (ALDH2) Primary screen (AID 2061308); settings: ALDH2 enzyme inhibition qHTS, 1536-well; series mostly up to 56 µM; further: nearly all actives have a fitted effect of over 55% in size
# [3] = biological target: Retinaldehyde dehydrogenase 3 (Homo sapiens) (UniProt P47895); experiment: qHTS for Inhibitors of the Aldehyde Dehydrogenase Family (ALDH1A3) Primary screen (AID 2061315); settings: ALDH inhibition qHTS; series mostly up to 56 µM
# Sequence of Cellular tumor antigen p53 (Homo sapiens) (P04637 whole entry, looked up): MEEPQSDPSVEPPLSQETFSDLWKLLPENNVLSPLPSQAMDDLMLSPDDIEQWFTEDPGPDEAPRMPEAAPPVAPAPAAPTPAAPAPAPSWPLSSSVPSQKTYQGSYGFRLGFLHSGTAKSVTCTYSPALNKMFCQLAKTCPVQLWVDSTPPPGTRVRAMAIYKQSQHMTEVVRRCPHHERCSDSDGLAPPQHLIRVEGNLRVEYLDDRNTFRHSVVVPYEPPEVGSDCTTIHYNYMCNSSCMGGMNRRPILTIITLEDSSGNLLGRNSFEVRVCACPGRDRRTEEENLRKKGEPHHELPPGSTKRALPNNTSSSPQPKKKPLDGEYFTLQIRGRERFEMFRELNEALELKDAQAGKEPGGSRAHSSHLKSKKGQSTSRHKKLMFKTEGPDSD
SMILES,activation [1],"activity change, negative = inhibition [2]","activity change, negative = inhibition [3]",Potency [2],Potency [3],Potency [1]
CSCC[C@H](NC(=O)[C@H](CO)NC(=O)[C@H](CCC(=O)O)NC(C)=O)C(=O)N[C@H](C=O)CC(=O)O (Ac-ESMD-aldehyde),12.3%,-17.2% [at 11.2 µM],-13.4% [at 11.2 µM],,,
C=C1C(OC(C)=O)CCC2(C)CCC(C(C)(C)O)CC12 (configuration not stated),-3.05%,,,inactive,inactive,
CC1(C)C2CC=C(COC3OC(COC4OCC(O)(CO)C4O)C(O)C(O)C3O)C1C2 (configuration not stated),18.3%,,,inactive,inactive,
Cc1ccc(N2CCN(S(=O)(=O)N3CCCCC3)CC2)c(C)c1,17.9%,,,inactive,inactive,
OC[C@H]1O[C@@H](Oc2cc(O)c3c(c2)O[C@@H](c2ccc(O)cc2)[C@H](O)C3)[C@H](O)[C@@H](O)[C@@H]1O,4.46%,,,inactive,inactive,
CSCC1OC(n2cnc3c(=O)[nH]cnc32)C(O)C1O (configuration not stated),-8.4%,,,inactive,inactive,
OC[C@H]1O[C@@H](OCCc2ccccc2)[C@H](O)[C@@H](O)[C@@H]1O,-2.29%,,,inactive,inactive,
C=C1CC2C(C)(CCC(=O)O)C(C(C)(C)O)CCC2(C)C2C(=O)OC(C)(C(=O)OC)C(=O)C12C (configuration not stated),10.7%,,,inactive,inactive,
OCc1ccc(O[C@@H]2O[C@H](CO)[C@@H](O)[C@H](O)[C@H]2O)cc1,2.68%,,,inactive,inactive,
O=C1CCC(c2ccccc2)(C2CCN(Cc3ccc(I)cc3)CC2)C(=O)N1 (configuration not stated),4.33%,,,inactive,inactive,
C/C(=C\CC[C@@H](C)[C@H]1CC(O)[C@@]2(C)C3CC[C@H]4C(C)(C)[C@@H](OC5OCC(O)C(O)C5OC5OC(CO)C(O)C(O)C5O)CC[C@@]45C[C@@]35CC(O)[C@]12C)C(=O)O (some centres not stated),-16.8%,,,inactive,inactive,
CC(=O)OCC1(O)CCC2C(COC3OC(CO)C(O)C(O)C3OC(=O)/C=C/c3ccc(O)cc3)=COC(OC(=O)CC(C)C)C21 (configuration not stated),11.5%,,,inactive,inactive,
COC(=O)CCC1(C)C(C(C)(C)O)C(O)CC2(C)Oc3c(C)c4c(c(OC)c3CC21)C(=O)OC4 (configuration not stated),-3.82%,,,inactive,inactive,
CC12CCC(=O)C=C1C(O)CC1C2C(O)CC2(C)C1CC[C@]2(O)C(=O)CO (some centres not stated),5.67%,,,inactive,inactive,
CC1(C)CCCC2(C)C=C(C(=O)O)C(O)CC12 (configuration not stated),-19.1%,,,inactive,inactive,
COc1ccc(/C=C/C(=O)O[C@H]2[C@H](O[C@H]3[C@@H]4C=CO[C@@H](O[C@@H]5O[C@H](CO)[C@@H](O)[C@H](O)[C@H]5O)[C@@H]4[C@@]4(CO)O[C@@H]34)O[C@@H](C)[C@H](O)[C@H]2OC(C)=O)cc1,-0.763%,,,inactive,inactive,
CC1OC(=O)C[C@@H]2C(C(=O)O)=CO[C@@H](O[C@H]3O[C@H](CO)[C@@H](O)[C@H](O)[C@H]3O)[C@H]12 (some centres not stated),-23.2%,,,inactive,inactive,
CC(=O)O[C@@H]1[C@H](O[C@@H]2O[C@H](CO)[C@@H](O)[C@H](O)[C@H]2O)[C@@H](O[C@@H]2O[C@@H](C)[C@H](O)[C@@H](O[C@@H]3O[C@H](CO)[C@@H](O)[C@H](O)[C@H]3O)[C@H]2O)[C@H](OC(=O)[C@]23CCC(C)(C)C[C@H]2C2=CCC4[C@@]5(C)C[C@H](O)[C@H](O[C@@H]6O[C@H](C(=O)O)[C@@H](O)[C@H](O)[C@H]6O)[C@@](C)(C(=O)O)C5CC[C@@]4(C)[C@]2(C)CC3)O[C@@H]1C (some centres not stated),2.29%,6.2% [at 11.2 µM],-6.53% [at 11.2 µM],,,
C=C1CCC2C(C)(C)CCCC2(C)C1CC/C(C)=C\CO (configuration not stated),-12.5%,,,inactive,inactive,
CCC(C)(O)C(O)C(=O)OCc1ccc(O[C@@H]2O[C@H](CO)[C@@H](O)[C@H](O)[C@H]2O)cc1 (some centres not stated),-6.87%,,,inactive,inactive,
CC[C@H](C)/C=C(C)/C=C/C1=CC2=C(Cl)C(=O)[C@](C)(O)[C@H](OC(C)=O)[C@H]2CO1,,,,inactive,inactive,14.8 µM (active)
CC1=C2C(=O)O[C@@H](c3ccoc3)[C@]2(C)CCC1,-11.6% and -7%,,,inactive,inactive,
C[C@@H]1C(=O)O[C@H]2CC34[C@H]5C[C@@H](C(C)(C)C)C36[C@@H](OC(=O)[C@@H]6O)O[C@@]4(C(=O)O5)[C@]21O (some centres not stated),19.1%,,,inactive,inactive,
COc1cc2c(c(OC)c1CC=C(C)C)C[C@H](c1ccc(O)c(CC=C(C)C)c1O)CO2,-7.14%,,,inactive,inactive,
CC(O)C(C)n1ncn(-c2ccc(N3CCN(c4ccc(OCC5COC(Cn6cncn6)(c6ccc(Cl)cc6Cl)O5)cc4)CC3)cc2)c1=O (configuration not stated),-5.67%,,,inactive,inactive,
COc1cc(C(C)=O)ccc1O[C@@H]1O[C@H](CO[C@@H]2OC[C@@H](O)[C@H](O)[C@H]2O)[C@@H](O)[C@H](O)[C@H]1O,9.16%,,,inactive,inactive,
CCC(O)(C(=O)OCc1ccccc1NC(=O)CCC(=O)O)C(C)O (configuration not stated),4.58%,,,inactive,inactive,
CSCC1OC(n2cnc3c(N)ncnc32)C(O)C1O (configuration not stated),6.11%,,,inactive,inactive,
O[C@@](Cc1ncc(CC2(C(F)(F)F)CC2)[nH]1)(c1ccc(-n2cccn2)cc1)C(F)(F)F,-3%,,,inactive,inactive,
